In PubChem BioAssay AID1259420 (Broad Institute, 2018) one finds max activity data, which are given here for 70 compounds.

The structures appear in SMILES notation. Where “and” joins values, the source holds several entries; their conditions need not be identical. Equal entries are not always repeated. In all, about 1,000 compounds went through this assay and about 250 (25%) were called active. Roughly 31% stayed inconclusive and do not appear here. Only a sample is shown. Measured potencies and affinities stand elsewhere. Values without a mark were called inactive. How the calls were made is not given here.

This assay is described as follows: compound activity on host-cell Toxoplasma growth – dose response (AID 1259420).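 Further: host cells were HeLa; final incubation lasted 72 hours.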 Conditions: Toxoplasma gondii growth in host cells, no IFN-gamma; at 19.5 µM unless noted.
In the case of `Cn1nc2c(c1C(=O)Nc1ccc(N3CCCCC3)c(F)c1)CCCC2`, the max activity is 25.8% [at 10 µM]. The same measure for `Cc1ccccc1-c1ccc([C@H]2[C@@H](CO)N3C(=O)CN(C(=O)c4ccncc4)C[C@@H]23)cc1`: -13.9% [at 0.16 µM].

As to `CN(C)C1CCN(Cc2cccc(C#N)c2)C(C(=O)O)C1` (stereo not given), the max activity is 8.23%. Then `Cc1nnsc1CN(C)Cc1[nH]c2ccc(F)cc2c1C`, with 12.6% [at 0.16 µM]; and `CC(C)NC(=O)N1CC(=O)N2[C@H](CO)[C@H](c3ccc(/C=C/c4ccccc4)cc3)[C@@H]2C1`, with 20.9%; and `COc1ccc(-c2nc(NCCCN3CCCC3)c3ccccc3n2)cc1`, with 7.2%. The same measure for `COc1ccc(-c2nc(NCCN3CCN(C)CC3)c3ccccc3n2)cc1`: 12.8%; for `COc1ccc(-c2nc(NCCN3CCC(C)CC3)c3ccccc3n2)cc1`: 5.6% [at 10 µM]. Then `COc1ccc(-c2ccc([C@H]3[C@H]4CN(Cc5ccccc5)CC(=O)N4[C@H]3CO)cc2)cc1`, with 43.4%; and `COc1ccc(-c2nc(NCCN3CCOCC3)c3ccccc3n2)cc1`, with 8.12%; and `CC(c1cc2ccccc2s1)N(O)C(N)=O` (stereo not given), with -4.76% [at 5 µM]. In the case of `CN1[C@H](CO)[C@@H]2c3ccccc3N(C(=O)C3CCCCC3)C[C@@H]21`, the max activity was -10.7% [at 0.3 µM]. The same measure for `O=S(=O)(c1cccs1)N1CCCCN2[C@@H](CO)[C@@H](c3ccc(/C=C/c4ccccc4)cc3)[C@@H]2C1`: 38.2%. Consider `C/C=C/c1ccc([C@@H]2[C@@H](CO)N3CCCCN(CCC(F)(F)F)C[C@@H]23)cc1`, for which the max activity is 39.6%. Then `C/C=C/c1ccc([C@H]2[C@@H](CO)N3CCCCN(S(=O)(=O)c4ccc(OC)cc4)C[C@H]23)cc1`, with 19.6%; and `O=S(=O)(c1ccccc1)N1CCCCN2[C@@H](CO)[C@H](c3ccc(C#CC4CCCC4)cc3)[C@@H]2C1`, with 49.6%. The same measure for `CCC[C@@]1(CCc2ccccc2)CC(=O)C([C@H](CC)c2cccc(NS(=O)(=O)c3ccc(C(F)(F)F)cn3)c2)C(=O)O1` (stereo not given in full): 6.55% [at 10 µM]. The same measure for `Cc1ccc(-c2ccc([C@H]3[C@@H](CO)N4C(=O)CN(C(=O)NC(C)C)C[C@@H]34)cc2)cc1`: -19.8% [at 5 µM]; for `COCCC(=O)c1cc2c(s1)CCN2Cc1cccnc1`: -10.9% [at 0.6 µM]; for `CN1CCC(=C2c3ccccc3C=Cc3ccccc32)CC1`: 23.8%. For the compound `N#C[C@@H]1[C@H](c2ccc(C#Cc3cccc(F)c3)cc2)[C@H](CO)N1C(=O)C1CCOCC1`, the max activity is 23.4%. The same measure for `COc1ccc(-c2ccc([C@H]3[C@H](C#N)N(C(=O)NC(C)C)[C@H]3CO)cc2)cc1`: 23.7%; for `N#C[C@H]1[C@@H](c2ccc(-c3cccnc3)cc2)[C@@H](CO)N1C(=O)Nc1ccc(F)cc1`: 7.86%; for `N#C[C@H]1[C@@H](c2ccc(C3=CCCCC3)cc2)[C@@H](CO)N1C(=O)Nc1ccccc1F`: 15.8% [at 10 µM]. Then `N#C[C@H]1[C@H](c2ccc(C#Cc3cccc(F)c3)cc2)[C@@H](CO)N1C(=O)C1CCOCC1`, with 10.6%; and `CCCNC(=O)N1C[C@@H]2N[C@H](C1)C2c1ccc(-c2ccccc2C)cc1` (stereo not given in full), with 14.1% and 25.2%; and `COc1cccc(C#Cc2ccc([C@H]3[C@@H](C#N)N(C(=O)c4ccccn4)[C@@H]3CO)cc2)c1`, with 21.5%. The same measure for `N#C[C@H]1[C@H](c2ccc(C#Cc3ccccc3F)cc2)[C@@H](CO)N1C(=O)c1cccnc1`: -12.3% [at 10 µM]. Take `CC(C)C#Cc1ccc([C@@H]2[C@H]3CN(S(=O)(=O)c4ccccc4)CC(=O)N3[C@H]2CO)cc1`: the max activity is 15.9%. The same measure for `CN1C[C@H]2CN(Cc3ccc4c(c3)OCO4)CCC[C@@]2(C(=O)O)C1`: -10.3% [at 5 µM]. The same measure for `CS(=O)(=O)N1CC(=O)N2[C@H](CO)[C@@H](c3ccc(C#CCC4CCCC4)cc3)[C@@H]2C1`: 58.7%; for `CC(C)C#Cc1ccc([C@H]2[C@H](CO)N3C(=O)CN(C(=O)NC4CCCC4)C[C@@H]23)cc1`: -11.2%. On to `COc1ccccc1-c1ccc([C@H]2[C@H](CO)N[C@@H]2C#N)cc1`, for which the max activity is 29.5%.

With `N#Cc1cccc(-c2ccc([C@@H]3[C@H]4CN(Cc5ccccc5F)CCCCN4[C@H]3CO)cc2)c1`, the max activity was -16.7% [at 0.6 µM]. In the case of `N#Cc1cccc(-c2ccc([C@H]3[C@H]4CN(Cc5ccccc5F)CCCCN4[C@H]3CO)cc2)c1`, the max activity is 25.1%.

In the case of `COc1ccccc1C#Cc1ccc([C@@H]2[C@@H](CO)N3CCCCN(C(=O)C4CCC4)C[C@H]23)cc1`, the max activity was 18.4% [at 10 µM].

`COc1ccccc1C#Cc1ccc([C@H]2[C@@H](CO)N3CCCCN(C(=O)C4CCC4)C[C@@H]23)cc1`: the max activity is -3.84% [at 0.16 µM].

As for `O=C(C1CCC1)N1C[C@@H]2N[C@H](C1)C2c1ccc(/C=C/c2ccccc2)cc1` (stereo not given in full), the max activity was -22.2% [at 0.3 µM]. The same measure for `NCCNC(=O)c1nc(-c2ccc(Br)o2)no1`: 7.54% [at 0.08 µM].

`O=C(Cc1cccnc1)N1CC(=O)N2[C@@H](CO)[C@H](c3ccc(C4=CCCCC4)cc3)[C@@H]2C1`: the max activity is 18.9% [at 0.16 µM]. The same measure for `Cc1nc2c(cnn2-c2ccccc2)c(=O)n1-c1cccc2ccccc12`: -11.1% [at 10 µM]; for `CCS(=O)(=O)N1CCc2nc(-c3cccc(F)c3)nc(NC3CC3)c2C1`: -10.7% [at 2.6 µM].

For `COCC1(C(=O)N2CCc3c(nc(-c4ccccc4)[nH]c3=O)C2)CCC1`, the max activity is 24.5%. Then `CC(C)CNC(=O)[C@H]1C[C@H]2CN(Cc3cccc(Cl)c3)C[C@H]1O2`, with 13.8% [at 0.3 µM]; and `Cc1ccc(CN2C[C@@H]3C[C@H](C(=O)Nc4ccccc4)[C@@H](C2)O3)cc1`, with 4.12% [at 0.6 µM]. The same measure for `CC(C)(C)c1nc2ccccc2c2nnc(SCc3ccccn3)n12`: 9.04% [at 0.3 µM]; for `CN1CCN(Cc2cnc3n2CCN(CC2CCOCC2)C3)CC1`: 22.9% [at 1.2 µM].

Regarding `CN(C)C(=O)CN1CCOCC2(CCN(CC3CCOC3)CC2)C1` (stereo not given), the max activity was 12.7%.

For `CN1CCCN(C(=O)c2cc3c(c4ccccc4n3CC3CC3)n2S(C)(=O)=O)CC1`, the max activity was 25.4%. As for `O=C(c1cnccn1)N1CC(=O)N2[C@H](CO)[C@H](c3ccc(/C=C/c4ccccc4)cc3)[C@@H]2C1`, the max activity was 9.53% [at 10 µM]. The same measure for `COC12CC(COC(=O)c3cncc(Br)c3)CN(C)C1Cc1cn(C)c3cccc2c13` (stereo not given): -18.1% [at 1.2 µM]; for `CC(=O)NCc1nnn2c1CN(c1ncccn1)CCC2`: -8.02% [at 0.6 µM] and 9.77% [at 0.6 µM].

As to `CCC(=O)N1CC[C@@H]2[C@H]1c1cc(-c3ccc(C#N)cc3)ccc1N(C)[C@H]2CO`, the max activity was -11.1% [at 0.6 µM]. The same measure for `CCC(=O)N1CC[C@@H]2[C@@H](CO)N(C)c3ccc(-c4ccc(C#N)cc4)cc3[C@@H]21`: -14.1% [at 1.2 µM]; for `COc1ccc(-c2ccc3c(c2)[C@@H]2[C@@H](CCN2C(=O)c2ccncc2)[C@H](CO)N3C)cc1`: -18.6% [at 5 µM]. The same measure for `CN1c2ccc(C#Cc3cccnc3)cc2[C@@H]2[C@@H](CCN2C(=O)c2cccc(F)c2)[C@H]1CO`: 5.34%; for `CC(C)NC(=O)N1CC[C@@H]2[C@H]1c1cc(-c3ccc(F)cc3)ccc1N(C)[C@H]2CO`: 11.4% [at 10 µM]. Then `COc1cccc(-c2ccc3c(c2)[C@@H]2[C@@H](CCN2C(=O)c2ccccc2F)[C@@H](CO)N3C)c1`, with 24%. On to `NC(N)=N/N=C/c1c(Cl)cccc1Cl`, for which the max activity was -13.6% [at 2.35 µM]. The same measure for `C=CCN1C(=O)CCCC12CCCN(S(=O)(=O)Cc1ccccc1)C2` (stereo not given): -8.38% [at 10 µM]; for `CN(C)CCNC(=O)c1c2c(NCc3cccnc3)ncnc2n2ccccc12`: 8.13% [at 10 µM]. The same measure for `CCN1Cc2c(C(=O)Nc3ccc(C)cc3)ncn2-c2ccccc2S1(=O)=O`: -12.3% [at 0.16 µM]; for `CC(C)N1c2ccc(F)cc2[C@@H]2CN(C(=O)c3ccco3)CC[C@H]21`: 9.4%; for `Cc1ccccc1-c1ccc([C@@H]2[C@@H](CO)N3CCCCN(S(=O)(=O)Cc4ccccc4)C[C@H]23)cc1`: 6.43% [at 10 µM].

Consider `Cc1ccoc1C(=O)N1CC[C@H]2CO[C@@H](CN3CCN(C)CC3)[C@@H]2C1`, for which the max activity is -13%. Then `COc1ccc(C[C@H]2CN(C(=O)c3ccnn3C)CC[C@H]2OC)cc1`, with -12.6% [at 5 µM]; and `O=C(Nc1ccccc1)[C@@H]1[C@@H](CO)[C@@H]2Cn3c(ccc(C4=CCCCC4)c3=O)[C@@H]2N1Cc1cocn1`, with -11.6% [at 10 µM]; and `CCN1CC2(CCN(C(=O)COc3ccccc3)CC2)COc2ccccc2S1(=O)=O`, with -3.38% [at 2.6 µM]. With `CCOCC1CC2(CCN(C(=O)COc3ccc(C)cc3)CC2)CO1` (stereo not given), the max activity was -10.4% [at 5 µM]. Then `CC(C)n1ncc(NC(=O)Cn2ccc(-c3ccc(C(F)(F)F)cc3)n2)n1`, with -7.47% [at 0.3 µM].
